Measurements as given in PubChem BioAssay AID1159577 (Broad Institute, 2015).
The whole screen tested about 1,300 compounds, of which about 240 (18%) were called active. About 8% were inconclusive and are not listed. The rule behind the calls is not given here. The list is a sample of the results. Results with a measured potency or affinity are listed apart.

Test: HepG2 cell cytotoxicity, dose response, cytotoxicity control, cherry-picked samples (AID 1159577)
Conditions: HepG2 cytotoxicity counterscreen, plate reader; series mostly up to 19.5 µM

| Structure (SMILES) | outcome |
| --- | --- |
| C[C@@H]1CN([C@H](C)CO)C(=O)c2cccc(NS(=O)(=O)c3ccccc3)c2O[C@H]1CN(C)Cc1ccc(Oc2ccccc2)cc1 | inactive |
| COc1cccc(NC(=O)N(C)C[C@H]2Oc3ncc(/C=C/c4ccccc4)cc3C(=O)N([C@@H](C)CO)C[C@@H]2C)c1 | inactive |
| COc1cccc(S(=O)(=O)N2CCC3(CC2)CN[C@@H](CO)c2[nH]c4cc(OC)ccc4c23)c1 | inactive |
| COc1ccc(CN2C[C@H](C)[C@H](OC)CN(C)C(=O)c3cc(NC(=O)c4nc5ccccc5s4)ccc3OC[C@@H]2C)cc1 | inactive |
| C[C@@H]1CN([C@H](C)CO)C(=O)c2cccc(NC(=O)c3nc4ccccc4s3)c2O[C@H]1CN(C)C(=O)NC1CCCCC1 | inactive |
| C[C@@H]1CN([C@H](C)CO)C(=O)c2c(c3ccccc3n2C)-c2ccccc2CO[C@H]1CN(C)S(=O)(=O)c1ccsc1 | inactive |
| CCCNC(=O)N1CC2(CCN(C(=O)CN(C)C)CC2)c2c(n(C)c3cc(OC)ccc23)[C@H]1CO | inactive |
| CCC(=O)N1CC2(CCN(Cc3ccc(Cl)cc3)CC2)c2c(n(C)c3cc(OC)ccc23)[C@@H]1CO | inactive |
| CC(C)(C)S(=O)N1Cc2cc(C(=O)N[C@@H]3CCN(Cc4ccccc4)C3)nc(-c3cccc(C#CCC4CCCC4)c3)c2[C@H]1CCO (some centres undefined) | inactive |
| COc1ccc(C#Cc2ccc3c(c2)O[C@@H](CN(C)C(=O)Nc2cccc(OC)c2)[C@H](C)CN([C@@H](C)CO)S3(=O)=O)cc1 | inactive |
| CO[C@@H]1CN(C)C(=O)c2cc(NC(=O)NC3CCCCC3)ccc2OC[C@@H](C)N(CCc2ccccc2)C[C@H]1C | inactive |
| COc1ccc2c3c([nH]c2c1)[C@@H](CO)N(Cc1cccc(F)c1)CC31CCN(Cc2ccccn2)CC1 | inactive |
| COc1ccc(C#Cc2ccc([C@@H]3[C@@H](CO)N4CCCCN(C(=O)Nc5ccccc5F)C[C@@H]34)cc2)cc1 | inactive |
| COc1ccc(C#Cc2ccc([C@H]3[C@@H](CO)N4CCCCN(C(=O)Nc5ccccc5F)C[C@@H]34)cc2)cc1 | inactive |
| N#C[C@@H]1[C@@H](c2ccccc2-c2ccccc2F)[C@H](CO)N1C(=O)C1CC1 | inactive |
| COCc1cn([C@@H]2C[C@@H]3O[C@@H](CO)CC[C@@H]3O[C@@H]2CCc2ccc(-c3ccc(OC)cc3)cc2)nn1 | inactive |
| O=C(Nc1cccc(F)c1)N[C@@H]1CC[C@@H](CCNS(=O)(=O)c2cccc(Cl)c2)O[C@@H]1CO | inactive |
| CCCNC(=O)N1[C@H](C#N)[C@H](c2ccc(-c3cccc(OC)c3)cc2)[C@@H]1CO | inactive |
| CC(C)NC(=O)N1[C@H](C#N)[C@H](c2ccccc2-c2ccc(F)cc2)[C@@H]1CO | inactive |
| CC(C)NC(=O)N1[C@H](C#N)[C@H](c2ccc(C#CC3CCCC3)cc2)[C@@H]1CO | inactive |
| COc1ccc(-c2ccc([C@H]3[C@H](C#N)N(C(=O)c4cccc(F)c4)[C@H]3CO)cc2)cc1 | inactive |
| CC(C)NC(=O)N1[C@H](C#N)[C@H](c2ccc(-c3ccc(F)cc3)cc2)[C@@H]1CO | inactive |

| Structure (SMILES) | outcome |
| --- | --- |
| COc1ccc(-c2ccccc2[C@H]2[C@@H](C#N)N(C(=O)NC(C)C)[C@H]2CO)cc1 | inactive |
| C[C@H]1CN([C@@H](C)CO)C(=O)c2c(c3ccccc3n2C)-c2ccccc2CO[C@@H]1CN(C)S(=O)(=O)c1ccc(C(F)(F)F)cc1 | inactive |
| C[C@H]1CN([C@@H](C)CO)C(=O)c2cc(NC(=O)Cc3cn(C)c4ccccc34)ccc2O[C@H]1CN(C)S(=O)(=O)c1ccccc1 | inactive |
| CO[C@H]1CN(C)C(=O)c2cc(NC(=O)c3ccc(F)cc3)ccc2OC[C@H](C)N(C(=O)c2ccc(F)cc2)C[C@H]1C | inactive |
| O=C(c1ccccn1)N1CC(=O)N2[C@H](CO)[C@@H](c3ccc(C#CCc4ccccc4)cc3)[C@@H]2C1 | inactive |
| CCCNC(=O)c1cc2c(c(-c3cccc(-c4cc5ccccc5o4)c3)n1)[C@@H](CCO)N(C(=O)NC(C)C)C2 | inactive |
| N#Cc1ccc(-c2ccc(C3[C@@H]4CN(C(=O)C5CCC5)C[C@H]3N4)cc2)cc1 (some centres undefined) | inactive |
| O=C(C1CCC1)N1C[C@@H]2N[C@H](C1)C2c1ccc(-c2ccccc2F)cc1 (some centres undefined) | inactive |
| C/C=C/c1ccc([C@H]2[C@H](CO)N(S(=O)(=O)Cc3ccccc3)C23CN(C(=O)C2CCCC2)C3)cc1 | inactive |
| CCCNC(=O)N1CCC2(CC1)CN(Cc1cccc(F)c1)[C@@H](CO)c1[nH]c3cc(OC)ccc3c12 | inactive |
| C[C@@H]1CN([C@@H](C)CO)C(=O)c2cccc(NC(=O)C3CC3)c2O[C@H]1CN(C)Cc1ccc(-c2ccccc2)cc1 | inactive |
| C[C@H](CO)N1C[C@H](C)[C@H](CN(C)S(=O)(=O)c2ccccc2)Oc2ccc(NC(=O)Cc3cn(C)c4ccccc34)cc2C1=O | inactive |
| C[C@H]1CN([C@@H](C)CO)S(=O)(=O)c2ccc(C#Cc3ccccc3F)cc2O[C@@H]1CN(C)C(=O)c1ccc2c(c1)OCO2 | inactive |
| CO[C@H]1CN(C)C(=O)c2cc(NC(C)=O)ccc2OC[C@H](C)N(Cc2ccncc2)C[C@H]1C | inactive |
| C[C@@H]1CN([C@@H](C)CO)C(=O)Cc2cc(NC(=O)NC3CCCCC3)ccc2O[C@H]1CN(C)C(=O)Nc1cccc2ccccc12 | inactive |
| CCCC#Cc1ccc2c(c1)[C@H]1[C@H](CCN1Cc1ccccc1F)[C@@H](CO)N2 | inactive |
| COc1ccc(C#Cc2ccc3c(c2)[C@H]2[C@H](CCN2Cc2nccs2)[C@H](CO)N3)cc1 | inactive |
| COc1ccc(C#Cc2ccc3c(c2)[C@H]2[C@H](CCN2Cc2ccncc2)[C@H](CO)N3)cc1 | inactive |
| COc1ccccc1-c1ccc2c(c1)[C@@H]1[C@@H](CCN1C(=O)C1CCCCC1)[C@@H](CO)N2 | inactive |
| COc1ccccc1-c1ccc2c(c1)[C@H]1[C@H](CCN1C(=O)C1CCCC1)[C@@H](CO)N2 | inactive |
| COc1ccc(C#Cc2ccc3c(c2)[C@H]2[C@H](CCN2Cc2ccncc2)[C@@H](CO)N3)cc1 | inactive |
| OC[C@H]1CC[C@@H]2O[C@H](CCc3ccc(C#CCc4ccccc4)cc3)[C@H](n3cc(-c4ccccc4)nn3)C[C@@H]2O1 | inactive |
